Screening results (PubChem)
In the library only some 4.1% were active in any assay of this set; here they are far more common.
ssDAF12 agonist – S. stercoralis DAF-12 activation, primary screen. AID 652126. 370,000 compounds, 1% hits. HEK293 ssDAF-12/GRIP1 lit1-tk-luc reporter, luminescence; % of 3 µM dafachronic acid response. activation, % at 6.8 µM;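 active = activation above the mean over all tested compounds plus 3 SD, cut at about 0.9% in these data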;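 also: 0% = DMSO-only wells and 100% = 3 µM delta7-dafachronic acid wells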
DAX1 inh-1 – DAX1 (NR0B1) inhibition, primary screen; 370,000 compounds, 1.1% hits; inhibition, % at 6.8 µM; HEK293T StAR-luciferase reporter, SF-1/DAX-1 repression relief; AID 652010;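 active = inhibition above the mean over all tested compounds plus 3 SD, cut at about 3.6% in these data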;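 also: 0% = DAX-1 cells with DMSO and 100% = cells lacking DAX-1 with DMSO; higher inhibition means more luminescence from relief of DAX-1 repression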
DAX1 inh-2 – NR0B1 (DAX1) inhibition; P51843; HEK293 Gal4-DAX1 luciferase reporter, luminescence; inhibition, % at 6.75 µM; 340,000 compounds, 0.99% hits;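 active = inhibition above the mean over all tested compounds plus 3 SD, cut at about 4.2% in these data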;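 also: 0% = DAX1-transfected cells with DMSO and 100% = empty-vector control cells with DMSO; inhibition shows as a rise in luminescence from relieved DAX1 repression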
Target sequence (P51843 207-470 limits assumed): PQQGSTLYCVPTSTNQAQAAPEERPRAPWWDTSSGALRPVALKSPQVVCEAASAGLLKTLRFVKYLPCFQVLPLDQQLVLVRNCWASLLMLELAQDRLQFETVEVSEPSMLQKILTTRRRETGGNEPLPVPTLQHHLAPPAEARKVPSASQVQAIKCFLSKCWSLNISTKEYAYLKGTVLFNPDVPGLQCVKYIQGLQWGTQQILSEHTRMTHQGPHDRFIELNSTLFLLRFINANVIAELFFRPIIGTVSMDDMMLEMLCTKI
hcDAF-12 act – activators of H. contortus DAF-12 nuclear receptor. HEK293 hcDAF-12 lit1-tk-luc reporter, luminescence; 0% DMSO, 100% Δ7-dafachronic acid. activation, % at 6.8 µM. 370,000 compounds, 1.4% hits;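 active = activation above the mean of all tested compounds plus 3 SD, cut at about 5.5% in these data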;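 also: 100% = response to 3 µM Δ7-dafachronic acid high control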
hgDAF-12 ag – agonists of H. glycines DAF-12 nuclear receptor; HEK293 GAL4-hgDAF12 UAS-luciferase reporter, agonist luminescence; normalized to butyrate control; activation, % at 6.8 µM; 370,000 compounds, 1.8% hits;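 active = activation above a cutoff set at the mean of all screened compounds plus 3 SD, cut at about 10% in these data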;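 also: 0% = DMSO wells and 100% = sodium butyrate wells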
LXR ag – counter-screen for hcDAF-12 agonists: agonists of human LXR-beta; 3,400 tested, under 10 active; activation, % at 6.8 µM; AID 743027; HEK293 Gal4-LXR tk-luc reporter, luminescence, 24 h; normalized: DMSO 0%, positive control 100%; shares compounds with hcDAF-12 act;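 active = mean percent activation of the reporter above a cutoff set as the average over tested compounds plus their standard deviation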
hcDAF12 ag – hcDAF-12 agonism, confirmation assay | shares compounds with hcDAF-12 act | HEK293 hcDAF-12 lit1-tk-luc reporter, luminescence; % of Δ7-dafachronic acid response | activation, % at 6.8 µM | 3,400 compounds, 61% hits | AID 743032;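 active = mean activation across triplicate tests above the threshold derived from the earlier primary screen, cut at about 5.5% in these data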;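 also: 0% = DMSO only wells and 100% = 3 µM Δ7-dafachronic acid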
hgDAF12 conf – hgDAF-12 agonism, confirmation assay. HEK293 GAL4-hgDAF12 luciferase reporter, agonist mode; percent of butyrate response. activation, % at 6.8 µM. 3,300 compounds, 80% hits. shares compounds with hgDAF-12 ag. AID 743050;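 active = mean activation over triplicate wells above the hit cutoff derived from the earlier primary screen, cut at about 11% in these data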;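 also: 0% = DMSO low control and 100% = 2 mM sodium butyrate high control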
LXRb DAF12 ctr – counter-screen for DAF-12 agonists: agonists of human LXR-beta | activation, % at 6.8 µM | shares compounds with hgDAF-12 ag | HEK293 Gal4-LXR luciferase reporter, 24 h | 3,300 tested, under 10 active;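 active = mean activation of the triplicate above a set limit carried over from the primary screen, none filed active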
The depositor's hits bear a star; . = not tested or not shown.

SMILES	ssDAF12 agonist	DAX1 inh-1	DAX1 inh-2	hcDAF-12 act	hgDAF-12 ag	LXR ag	hcDAF12 ag	hgDAF12 conf	LXRb DAF12 ctr
COc1ccc(NC(=O)c2csc3c2CCCCC3)c(OC)c1	-1.0	0.0	0.6	3.0	0.7	.	.	.	.
O=C1CCC2(CC1)NC(=O)N(c1ccccc1)N2	1.1*	-0.3	0.1	6.5*	8.1	-0.2	0.4	.	.
Oc1cc2c(cc1CN1CCc3ccccc3C1)OCO2	-0.4	-1.4	0.1	0.5	1.2	.	.	.	.
CCC(=O)NC1=C(Nc2ccc(N)cc2)C(=O)c2ccccc2C1=O	0.8	1.8	2.6	7.9*	13.5*	1.1	8.0*	11.2*	0.5
CCOC(=O)[C@@]12CCCC3=C1N(CCC3)C(=O)[C@H]2CC(=O)NCCc1ccccc1OC	-1.2	-0.1	.	-1.7	-3.1	.	.	.	.
COc1cccc(-n2nnc3c(=O)n(CC(=O)N4CCC(C)CC4)cnc32)c1	-1.2	-1.0	0.7	-1.6	0.4	.	.	.	.
CO[C@H]([C@H](C)/C=C/N(C)C=O)[C@@H](C)C(=O)CC[C@H](C)[C@H](O)[C@H](C)[C@H]1OC(=O)/C=C/C(C)=C/C[C@H](O)C[C@@H]2C=CC[C@@H](C[C@H](OC)[C@@H](C)[C@@H](OC)C[C@@H](OC)[C@@H]1C)O2	-2.3	.	.	-3.4	-12.1	.	.	.	.
C[C@H](O)[C@@H]1CN2CCc3c([nH]c4c(-c5ccccc5)cccc34)[C@@H]2C[C@@H]1N(C)C(=O)c1ccco1	-0.7	-0.8	.	-3.2	-2.9	.	.	.	.
CNC(=O)COC(=O)/C=C/c1c(C)nn(-c2ccccc2)c1C	-0.3	-0.1	0.7	8.4*	1.3	-0.2	0.7	.	.
COCC(=O)N1CCN(C(=O)C(=O)c2cccc(C(F)(F)F)c2)CC1	-0.8	0.0	.	-0.5	0.8	.	.	.	.
Cc1ccccc1-c1nnc(-c2ccccc2)o1	0.6	1.8	3.4	7.8*	13.5*	0.8	9.3*	17.3*	0.8
O/N=C/c1ccc(OCc2ccccc2F)c(Cl)c1	-0.1	1.7	2.0	6.7*	19.0*	1.1	5.4	17.1*	0.8
O=C1NC[C@H](CCCCN2CCN(Cc3ccccc3)C(=O)C2=O)N(Cc2ccccc2)C1=O	-0.8	-0.7	.	-1.0	-1.7	.	.	.	.
O=C(Nc1ccccc1O)c1csc2c1CCCC2	0.7	1.6	1.6	7.4*	16.4*	0.8	10.1*	13.3*	0.4
COc1ccc(NC(=S)Nc2cc(C)ccn2)c(OC)c1	1.5*	2.6	3.5	13.6*	13.8*	1.0	12.2*	19.2*	0.7
CCOC(=O)[C@H]1[C@H]2COc3ccccc3[C@@H]2N2C(=O)CN(CC3CCCO3)C(=O)[C@@]12C (some centres undefined)	-0.1	0.8	0.8	0.4	-1.1	.	.	.	.
COCCN1CC(=O)N2C(c3cccc(C)c3)c3[nH]c4ccccc4c3C[C@H]2C1=O (some centres undefined)	0.6	-0.1	-0.5	9.6*	-1.0	-0.1	2.8	.	.
COc1ccc(CN2CCCC(N3CCN(c4cccc(Cl)c4)CC3)C2)cc1OC (centres undefined)	-1.0	-0.5	2.9	-1.2	0.4	.	.	.	.
O=C(O)c1cccc(COc2ccc3c(c2)CCC3)c1	2.8*	3.6*	-8.7	10.1*	13.9*	1.6	11.9*	23.0*	1.2
FC(F)(F)c1cccc(N2CCN(C(=S)Nc3nccc4ccccc34)CC2)c1	-0.8	.	.	4.5	2.6	.	.	.	.
COc1cccc(/C=N/Nc2ccc([N+](=O)[O-])cc2)c1O	0.8	1.2	2.1	7.3*	24.6*	1.6	7.2*	20.9*	1.0
COc1ccccc1NCc1nc2ccccc2n1C	1.3*	.	.	10.7*	15.7*	0.8	8.7*	17.5*	0.7
COc1ccccc1/C=C/C(=O)N1CCC(c2ccccc2)C1 (centres undefined)	1.0*	1.3	1.1	6.7*	11.6*	0.5	3.7	.	.
Cc1ccc([C@H](C)NC(=O)C2=C(N)N(S(=O)(=O)c3ccc(C)cc3)C(C(=O)c3ccccc3)C2c2ccccc2Cl)cc1 (some centres undefined)	-1.6	.	.	-1.8	-4.2	.	.	.	.
COCc1c(C(=O)N/N=C(/C)c2ccc(OCc3ccccc3)cc2)nnn1-c1nonc1N	-0.4	1.2	0.0	8.5*	14.3*	0.0	2.8	8.3	0.2
